An excerpt weighted towards active compounds, which were near 2.8% of everything screened.
SENP7 inh: inhibitors of human SENP7 protease | 1.5% of 330,000 active | Q9BQF6 | recombinant SENP7, Z-RLRGG-aminoluciferin luminescence, 40 min | inhibition, % at 5 µM | AID 434973;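 active = inhibition above about 50% at the single test dose, limit read from the data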;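 also: plate controls were DMSO with enzyme for no effect and no enzyme buffer wells for full effect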
Target sequence (Q9BQF6 706-1050 limits assumed): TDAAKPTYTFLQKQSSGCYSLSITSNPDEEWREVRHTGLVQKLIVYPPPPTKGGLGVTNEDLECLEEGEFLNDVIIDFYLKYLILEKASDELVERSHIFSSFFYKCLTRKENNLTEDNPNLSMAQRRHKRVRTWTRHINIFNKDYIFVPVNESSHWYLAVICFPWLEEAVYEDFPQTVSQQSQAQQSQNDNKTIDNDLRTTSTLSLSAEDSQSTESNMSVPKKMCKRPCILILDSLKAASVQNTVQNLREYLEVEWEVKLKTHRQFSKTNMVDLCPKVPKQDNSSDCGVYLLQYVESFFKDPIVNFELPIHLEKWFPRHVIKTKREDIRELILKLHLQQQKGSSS
SENP6 inh: inhibitors of human SENP6 protease. inhibition, % at 10 µM. Recombinant SENP6 catalytic domain, aminoluciferin luminescence. Q9GZR1. AID 2599. 1.8% of 330,000 active;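 active = inhibition above about 50% at the single tested dose, limit read from the data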;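 also: plate controls were DMSO wells with enzyme for no effect and DMSO wells lacking enzyme for full effect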
HSP90 inh: HSP90 refolding inhibition in rabbit reticulocyte lysate; luciferase refolding luminescence, 3 h; inhibition, % at 5.6 µM; 0.91% of 290,000 active;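 active = inhibition above the screen-wide mean plus 3 SD, computed separately per campaign, cut at about 16% in these data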;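 also: 0% = DMSO wells and 100% = 60 µM geldanamycin wells; inhibitors lower the luminescence because luciferase stays unfolded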
SENP8 block-1: blocks human SENP8 cleavage of Nedd8 substrate; Q96LD8; inhibition, % at 20 µM; recombinant SENP8, Nedd8 substrate fluorescence; 0.64% of 360,000 active; in the data active = inhibition mostly above about 40%, no sharp cut-off; inactive = mostly below about 27%
SENP8 block-2: blocks the human protease SENP8; Q96LD8; purified SENP8, Z-RLRGG-aminoluciferin cleavage, luminescence; inhibition, % at 10 µM; 1.2% of 330,000 active; in the data active = inhibition above about 50%
SENP8 confirm: confirmation of human SENP8 protease inhibitors | inhibition, % at 12.5 µM | 40% of 6,200 active | shares compounds with SENP7 inh | AID 488912 | Recombinant SENP8, Z-RLRGG-aminoluciferin luminescence, 60 min;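 active = mean inhibition across replicates above about 50%, limit read from the data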
SENP6 conf: human SENP6 inhibition, confirmed; shares compounds with SENP7 inh; recombinant SENP6, Z-RLRGG-aminoluciferin luminescence; inhibition, % at 12.5 µM; 58% of 6,200 active; AID 488915
SENP7 conf: human SENP7 inhibition, confirmed; shares compounds with SENP7 inh; 69% of 6,200 active; inhibition, % at 12.5 µM; AID 488917; recombinant SENP7, Z-RLRGG-aminoluciferin luminescence, 40 min
Casp3 select: caspase-3 inhibition (SENP selectivity assay). shares compounds with SENP7 inh. purified caspase-3, Z-DEVD-aminoluciferin luminescence, 60 min. inhibition, % at 12.5 µM. 60% of 6,200 active. AID 488918;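 active = mean inhibition above about 50%, limit read from the data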;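 also: plate controls were enzyme with DMSO for no effect and wells without caspase-3 for full effect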
Target sequence (P42574 28-227 limits assumed): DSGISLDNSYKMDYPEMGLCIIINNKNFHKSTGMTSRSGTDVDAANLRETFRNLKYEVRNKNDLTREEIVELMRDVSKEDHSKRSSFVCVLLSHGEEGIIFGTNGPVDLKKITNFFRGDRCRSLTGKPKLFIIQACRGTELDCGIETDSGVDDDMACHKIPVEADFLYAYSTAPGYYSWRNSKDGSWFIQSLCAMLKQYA
SENP luc ctr: interferes with luciferase luminescence in SENP counter-screen; shares compounds with SENP7 inh; Pre-incubated SENP8/Z-RLRGG-aminoluciferin, luciferase luminescence interference; inhibition, % at 12.5 µM; 39% of 6,200 active;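 active = mean inhibition above about 50% when retested at one dose, limit read from the data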;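 also: plate controls were DMSO wells with completed reaction for no effect and substrate without enzyme for full effect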
* marks the source's active call; other numbers are inactive results; i = inactive; . = no result shown.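 The calls were made as follows, unless noted: active = mean inhibition above about 50% in the one-dose retest (limit read from the data); inactive = the rest.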

SMILES	SENP7 inh	SENP6 inh	HSP90 inh	SENP8 block-1	SENP8 block-2	SENP8 confirm	SENP6 conf	SENP7 conf	Casp3 select	SENP luc ctr
COc1ccc(NC(=O)c2ccc(-c3ccccc3Cl)o2)cc1	52*	75*	-2	6	69*	48	64*	86*	49	5
CCN=C(NS(=O)(=O)c1ccc(Br)cc1)c1ccc(Cl)cc1	4	4	0	13	-2	.	.	.	.	.
CC(=O)c1cc(C(=O)Nc2ccc3ccccc3c2)c(C)o1	1	-6	4	-16	-10	.	.	.	.	.
COc1ccc(OC)c(S(=O)(=O)N2CCCC2C(=O)N2CCc3ccccc3C2)c1 (stereo not given)	-5	-13	0	4	-3	.	.	.	.	.
CC(C)c1ccc2nc(NC(=O)C3CC3)sc2c1	11	-2	-3	2	-21	.	.	.	.	.
CCOC(=O)N1CCC(NS(=O)(=O)c2cc3c(cc2Br)CCN3C(=O)CC)CC1	.	.	.	9	.	.	.	.	.	.
COc1ccccc1Nc1nc(-c2sc(NC(=O)C(C)(C)C)nc2C)cs1	4	6	2	-30	0	.	.	.	.	.
CSc1ccc(N=Nc2c(C)[nH]n(C)c2=O)cc1	53*	44	0	19	27	16	24	45	45	17
COc1ccc2nc(NC(=S)N(C)C)sc2c1	76*	81*	0	18	67*	80*	79*	94*	69*	79*
COC(=O)c1ccc(-c2nc3ccccc3[nH]2)cc1	95*	88*	10	-427	85*	93*	93*	100*	96*	91*
Cc1occc1C(=O)/C(C#N)=C/c1ccc(O)c(Br)c1	93*	98*	0	18	97*	98*	100*	103*	97*	97*
O=C(/C=C/c1ccc([N+](=O)[O-])cc1)Nc1cccnc1	58*	71*	3	23	33	48	64*	92*	77*	32
NC(=O)COC(=O)c1ccccc1Nc1ccc(SC(F)F)cc1	30	64*	-6	-80	1	61*	60*	77*	27	69*
Nc1cccc2c1C(=O)N(c1ccccc1)C2=O	1	-4	.	-429	1	.	.	.	.	.
CC(C)C(=O)Nc1cccc(NC(=S)NC(=O)c2ccc([N+](=O)[O-])cc2)c1	7	30	-3	17	-4	.	.	.	.	.
NC(=O)c1ccccc1N/C=C/C(=O)c1ccc(Cl)cc1	93*	84*	0	i	64*	48	78*	76*	90*	29
CC(=O)Nc1ccc(Sc2ncccc2C(=O)Nc2ccc(OC(F)(F)F)cc2)cn1	9	2	1	5	7	.	.	.	.	.
O=C(CCN1C(=O)/C(=C/c2ccc3c(c2)OCO3)SC1=S)Nc1cccc(C(=O)O)c1	-16	9	-8	29	0	.	.	.	.	.
CCCCNC(=O)C1(C)CCCCN1C(=O)c1c(Cl)cccc1Cl (stereo not given)	.	.	.	14	.	.	.	.	.	.
S=C(Nc1ccc(-c2nc3ccccc3[nH]2)cc1)Nc1cccnc1	41	65*	1	-304	23	17	9	34	45	23
CC(=O)Nc1cc2nn(-c3ccccc3)nc2cc1Cl	76*	69*	0	-478	30	7	11	32	35	7
O=C(O)c1ccc(-c2noc(-c3ccccc3C(F)(F)F)n2)cc1	4	82*	.	18	67*	5	29	43	38	46
O=C(Nc1ccc(F)cc1)c1cc2ccccc2o1	86*	86*	2	19	76*	80*	82*	97*	86*	64*
CC(C)C1COC(c2cccc3ccccc23)=N1 (stereo not given)	92*	96*	-7	7	89*	60*	92*	100*	85*	48
CC1=NN(C(N)=S)C(=O)C1N=Nc1cccc2ccccc12 (stereo not given)	.	.	5	.	.	.	.	.	.	.
SMILES	SENP7 inh	SENP6 inh	HSP90 inh	SENP8 block-1	SENP8 block-2	SENP8 confirm	SENP6 conf	SENP7 conf	Casp3 select	SENP luc ctr
CSc1ccc(CN(C)C(=O)c2ccc(S(=O)(=O)Nc3ccccc3)cc2)cc1	-13	-16	.	8	-9	.	.	.	.	.
Cc1ccc(-c2cc(-c3ccccc3)no2)c(O)c1	.	.	16	-61	.	.	.	.	.	.
Cc1nc(-c2ccc(Cl)cc2)sc1C(=O)O	77*	81*	11	1	85*	95*	95*	101*	88*	93*
Cc1nc(Cl)sc1C(=O)Nc1cccc(C(F)(F)F)c1	.	.	.	10	.	.	.	.	.	.
CCCOc1ccc(/C=N/Nc2ccccc2[N+](=O)[O-])c(O)c1	99*	96*	3	38	94*	58*	46	30	78*	8
CCCc1cc(-c2ccc3c(c2)COc2c4ccccc4nn2-3)on1	91*	93*	.	-196	89*	25	36	38	64*	12
Cc1c(C(=O)Nc2cnccn2)oc2ccccc12	3	24	-3	5	-13	.	.	.	.	.
COc1cc(Br)c(/C=C/c2ccc3cccc(O)c3n2)cc1OC	5	11	1	-39	-9	.	.	.	.	.
COc1cccc(/C=N/NC(=O)c2ccoc2C)c1O	95*	92*	7	-43	87*	93*	93*	100*	97*	40
N/C(=N\OC(=O)/C=C/c1ccc(Br)cc1)c1ccccn1	53*	57*	10	10	0	13	11	33	45	22
CCN1CCC(N2CCN(c3ccc(Cl)cc3)CC2)CC1	2	78*	3	.	1	-12	-10	-9	5	0
NC(CCc1ccccc1)c1csc(NC(=O)Nc2cccc(Cl)c2)n1 (stereo not given)	.	.	.	-14	.	.	.	.	.	.
COC(=O)CSc1nnc(-c2sc3ccccc3c2Cl)o1	56*	70*	6	-306	28	-5	-3	5	9	2
COc1ccc(OC)c(CCNC(=O)Cn2sc3nc(C)cc(C)c3c2=O)c1	3	-5	1	.	2	.	.	.	.	.
CCOC(=O)N1CCN(C(=O)CSc2ccc(-c3ccccc3OC)nn2)CC1	8	-6	0	19	0	.	.	.	.	.
COc1ccc(OC)c(C2Nc3c(Cl)ccc(C(=O)O)c3C3C=CCC32)c1 (stereo not given)	-5	15	0	-1	-1	.	.	.	.	.

Bioassay records deposited in PubChem BioAssay by several laboratories.
